A word on the AC50: it is the concentration giving half of the maximal activity seen.

This passage reports outcome and AC50 results from PubChem BioAssay (EPA / NIEHS).

SMILES strings stand for the structures. Inconclusive results are not listed. Activity calls are given as the source filed them. How the source made its calls, unless noted: active means hit-call score of the fitted dose curve at least 0.9, where 1 is the maximum; inactive means score below 0.9.

The nature of experiment [1]: ATG_NFI_CIS: Attagene CIS-FACTORIAL HepG2 Assay for human Nuclear Factor I (NFI) (AID 2282989). The conditions noted are these: HepG2 cis-regulatory reporter, NFI response element transcription; actives raise or lower the signal. A digest of the protocol: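 Multiplexed cis-reporter system in human HepG2 cells reports native TF activity as reporter mRNA induction 24 h post-dose. Fragments labelled with 6-FAM, HpaI-digested and resolved by capillary electrophoresis; activity fitted both directions versus DMSO.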

For experiment [2], the target named is Myc proto-oncogene protein (Homo sapiens) (UniProt P01106). Put plainly: ATG_Myc_CIS: Attagene CIS-FACTORIAL HepG2 Assay for human Myelocytomatosis (Myc) Proto-Oncogene Transcription Factor (AID 2282990). The conditions noted are these: HepG2, Attagene cis-reporter transcription factor activity; actives raise or lower the signal. Summed up: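 Multiplexed cis-reporter transcription in HepG2 cells after 24 h chemical treatment. Reporter mRNA measured by RT-PCR and capillary electrophoresis fluorescence; activity fitted bidirectionally against DMSO control.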

A short description of experiment [3]: ATG_NF_kB_CIS: Attagene CIS-FACTORIAL HepG2 Assay for human Nuclear Factor Kappa B (NF-kB) (AID 2282991). The conditions noted are these: HepG2 Attagene cis-factorial NF-kB reporter mRNA; actives raise or lower the signal. A digest of the protocol: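 HepG2 cells transfected with cis-promoter-driven reporter units, so endogenous transcription factor activity is measured. Reporter mRNA quantified 24 h after dosing by RT-PCR and capillary electrophoresis, with bidirectional fitting against DMSO.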

Experiment [4] can be described thus: ATG_NRF2_ARE_CIS: Attagene CIS-FACTORIAL HepG2 Assay for human Nuclear Factor Erythroid 2 Related Factor 2 (NFR2) response to Antioxidant Response Elements (ARE) (AID 2282992). To be noted: HepG2 Attagene ARE/NRF2 reporter, transcription factor activity; actives raise or lower the signal. A digest of the protocol: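 Endogenous transcription factor activity read out as reporter transcript levels (RT-PCR plus capillary electrophoresis, fluorescence) in transiently transfected HepG2 cells. Measured at 24 h after dosing; gain or loss of signal fitted versus DMSO.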

For experiment [5], the target named is human Peroxisome Proliferator-activated Receptor alpha (PPARa), PPARA (gene 5465) (UniProt Q07869). The experiment can be described thus: ATG_PPARa_TRANS: Attagene TRANS-FACTORIAL HepG2 Assay for human Peroxisome Proliferator-activated Receptor alpha (PPARa) (AID 2283001; active means hit-call score of the fitted dose curve at least 0.9, where 1 is the maximum;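 on AC50: potency for gain of reporter signal over DMSO so agonist or activator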). A digest of the protocol: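 Cells (HepG2) are transfected with multiple reporter transcription units, exposed to chemical for 24 h, then total RNA is reverse-transcribed and amplified. Labelled products are quantified by capillary electrophoresis; induction is referenced to DMSO.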

Experiment [6] addresses Peroxisome proliferator-activated receptor gamma (Homo sapiens) (UniProt P37231). The experiment can be described thus: ATG_PPARg_TRANS: Attagene TRANS-FACTORIAL HepG2 Assay for human Peroxisome Proliferator-activated Receptor-gamma (PPARg) (AID 2283007; active means hit-call score of the fitted dose curve at least 0.9, where 1 is the maximum). A digest of the protocol: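 HepG2 cells are transiently transfected with GAL4-UAS reporter units driven by chimeric NR-Gal4 fusions and dosed for 24 h. Reporter mRNA is quantified by RT-PCR, 6-FAM labelling, HpaI digestion and capillary electrophoresis. Induction is scored against DMSO.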

Experiment [7] deals with Nuclear receptor subfamily 1 group I member 2 (Homo sapiens) (UniProt O75469). Put plainly: ATG_PXR_TRANS: Attagene TRANS-FACTORIAL HepG2 Assay for human Pregnane X Receptor (PXR) (AID 2283008; active means hit-call score of the fitted dose curve at least 0.9, where 1 is the maximum). Summed up:
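Transactivation by exogenous PXR–GAL4 fusion measured as reporter transcript induction after 24 h compound treatment of transfected human HepG2 cells. Read-out via RT-PCR and capillary electrophoresis of labelled fragments, fitted upward relative to DMSO.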

Experiment [8] is described as follows: ATG_Oct_MLP_CIS: Attagene CIS-FACTORIAL HepG2 Assay for human Octamer-Binding Transcription Factor (Oct) (AID 2282993). The conditions noted are these: HepG2 Attagene cis-factorial Oct reporter, mRNA; actives raise or lower the signal. A digest of the protocol:
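After 24 h compound exposure, transfected HepG2 cells were lysed for total RNA; reporter-specific cDNA was PCR-amplified, fluorescently labelled and sized by capillary electrophoresis. Bidirectional curve fitting used DMSO as baseline.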

Experiment [9] concerns the target Cellular tumor antigen p53 (Homo sapiens) (UniProt P04637). Put plainly: ATG_p53_CIS: Attagene CIS-FACTORIAL HepG2 Assay for human p53 Transcription Factor (AID 2282994). The conditions noted are these: HepG2 p53 cis-element reporter, Attagene mRNA; actives raise or lower the signal. A digest of the protocol: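 Endogenous p53 activity read in transiently transfected HepG2 from a cis-element-driven reporter transcript after 24 h exposure. RNA reverse-transcribed, PCR-amplified, fluorescently labelled and sized by capillary electrophoresis; gain or loss fitted against DMSO baseline.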

Experiment [10] has as its target human Peroxisome Proliferator-activated Receptor delta (PPARd), PPARD (gene 5467) (UniProt Q03181). The experiment can be described thus: ATG_PPARd_TRANS: Attagene TRANS-FACTORIAL HepG2 Assay for human Peroxisome Proliferator-activated Receptor delta (PPARd) (AID 2283002; active means hit-call score of the fitted dose curve at least 0.9, where 1 is the maximum). Summed up:
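Multiplexed trans-activation format: HepG2 liver cells expressing exogenous NR-Gal4 chimeras and GAL4-UAS reporters were exposed for 24 h. Reporter mRNA was detected by RT-PCR with capillary electrophoresis fluorescence; activity fitted as gain of signal relative to DMSO.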

The target in experiment [11] is human RAR-related Orphan Receptor beta (RORb), RORB (gene 6096) (UniProt Q92753). Put plainly: ATG_RORb_TRANS: Attagene TRANS-FACTORIAL HepG2 Assay for human RAR-related Orphan Receptor beta (RORb) (AID 2283010; active means hit-call score of the fitted dose curve at least 0.9, where 1 is the maximum). Summed up: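 Read-out is reporter mRNA induction, quantified by RT-PCR with fluorescent capillary electrophoresis, 24 h post-dose in transiently transfected HepG2 expressing exogenous NR-Gal4 chimera. Activity fitted upward versus DMSO.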

Experiment [12] has as its target human Retinoic Acid Receptor gamma (RARg), RARG (gene 5916) (UniProt P13631). Put plainly: ATG_RARg_TRANS: Attagene TRANS-FACTORIAL HepG2 Assay for human Retinoic Acid Receptor gamma (RARg) (AID 2283009; active means hit-call score of the fitted dose curve at least 0.9, where 1 is the maximum). A digest of the protocol: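 Transactivation of exogenous RARg-Gal4 fusion measured as reporter transcript induction after 24 h in transfected HepG2 cells. RNA reverse-transcribed, amplified, fluorescently labeled and resolved by capillary electrophoresis; increase relative to DMSO.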

Experiment [13] deals with human Retinoic Acid Receptor beta (RARb), RARB (gene 5915) (UniProt P10826). The experiment can be described thus: ATG_RARb_TRANS: Attagene TRANS-FACTORIAL HepG2 Assay for human Retinoic Acid Receptor beta (AID 2283004; active means hit-call score of the fitted dose curve at least 0.9, where 1 is the maximum). A digest of the protocol: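 HepG2 cells transiently transfected with multiplexed GAL4-UAS reporter units expressing chimeric NR–Gal4 fusions; 24 h compound exposure. Reporter mRNA quantified by RT-PCR, 6-FAM labelling, HpaI digestion and capillary electrophoresis; gain-of-signal fitted against DMSO baseline.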

For experiment [14], the target named is Retinoic acid receptor alpha (Homo sapiens) (UniProt P10276). Put plainly: ATG_RARa_TRANS: Attagene TRANS-FACTORIAL HepG2 Assay for human Retinoic Acid Receptor alpha (RARa) (AID 2283005; active means hit-call score of the fitted dose curve at least 0.9, where 1 is the maximum). A digest of the protocol:
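HepG2 cells transiently transfected with multiple reporter units expressing chimeric RARα-GAL4 fusion, with GAL4-UAS-driven reporters. After 24 h compound exposure, reporter mRNA induction quantified by RT-PCR and capillary electrophoresis with fluorescent labeling; gain-of-signal fitted relative to DMSO control.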

A short description of experiment [15]: BSK_3C_TissueFactor: BioMAP Diversity Plus: 3C Assay for Tissue Factor Biomarker Activity (AID 2282997). To be noted: BioMAP 3C HUVEC, tissue factor biomarker readout; actives raise or lower the signal. Summed up: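 Readout: Tissue Factor ELISA. Cells: human primary umbilical vein endothelium. Time: 24 h after dosing. Analysis: bidirectional fit, DMSO baseline.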

The nature of experiment [16]: BSK_3C_uPAR: BioMAP Diversity Plus: 3C Assay for Urokinase-type plasminogen activator receptor (uPAR) Biomarker Activity (AID 2282998). The conditions noted are these: BioMAP 3C HUVEC, uPAR biomarker ELISA; actives raise or lower the signal. A digest of the protocol:
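Values derive from bidirectional curve fitting relative to DMSO, which served as baseline of activity. uPAR was measured by ELISA in human umbilical vein endothelial primary cultures 24 h after compound addition.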

A short description of experiment [17]: BSK_3C_VCAM1: BioMAP Diversity Plus: 3C Assay for Vascular cell adhesion molecule 1 (VCAM1) Biomarker Activity (AID 2282999). The conditions noted are these: BioMAP 3C HUVEC, VCAM1 ELISA, cytokine-stimulated; actives raise or lower the signal. Summed up: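 Vascular primary endothelium (human umbilical vein) was exposed to chemicals and assayed 24 h later. VCAM-1 levels came from ELISA, with DMSO serving as baseline for bidirectional fitting.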
(In general: ELISA stands for enzyme-linked immunosorbent assay.)

Experiment [18] in a line: BSK_4H_Eotaxin3: BioMAP Diversity Plus: 4H Assay for Eotaxin 3 Biomarker Activity (AID 2283000).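 Further: CCL26 protein level quantified by ELISA in parallel with SRB cytotoxicity check.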 To be noted: primary human endothelial cells (HUVEC); actives raise or lower the signal. A digest of the protocol:
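HUVEC, 24 h post-dose, ELISA for Eotaxin-3/CCL26. Gain or loss of signal fitted bidirectionally vs DMSO baseline.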

Read-out in experiment [19]: Intercellular Adhesion Molecule 1 (ICAM1), ICAM1 (gene 3383)
Put plainly: BSK_3C_ICAM1: BioMAP Diversity Plus: 3C Assay for Intercellular Adhesion Molecule 1 (ICAM1) Biomarker Activity (AID 2283003). To be noted: primary human endothelial cells (HUVEC); actives raise or lower the signal. A digest of the protocol:
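ELISA readout of ICAM1 in human umbilical vein endothelial cells in the 3C system, taken 24 h post-dose. Gain or loss of signal versus DMSO was fitted in both directions, with SRB total-protein staining run in parallel.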

The nature of experiment [20]: BSK_3C_Proliferation: Cell Proliferation Assessment in the BioMAP Diversity Plus: 3C Assay (AID 2283006). To be noted: primary human endothelial cells (HUVEC). A digest of the protocol:
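Proliferation as total protein: sulforhodamine B (0.1%) stain of TCA-fixed subconfluent human umbilical vein endothelial cells, absorbance 560 nm, 48 h after dosing. Activity fitted in both directions against DMSO baseline.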

human RAR-related Orphan Receptor beta (RORb), RORB (gene 6096), sequence (Q92753 whole entry, looked up, the tested form may be a part): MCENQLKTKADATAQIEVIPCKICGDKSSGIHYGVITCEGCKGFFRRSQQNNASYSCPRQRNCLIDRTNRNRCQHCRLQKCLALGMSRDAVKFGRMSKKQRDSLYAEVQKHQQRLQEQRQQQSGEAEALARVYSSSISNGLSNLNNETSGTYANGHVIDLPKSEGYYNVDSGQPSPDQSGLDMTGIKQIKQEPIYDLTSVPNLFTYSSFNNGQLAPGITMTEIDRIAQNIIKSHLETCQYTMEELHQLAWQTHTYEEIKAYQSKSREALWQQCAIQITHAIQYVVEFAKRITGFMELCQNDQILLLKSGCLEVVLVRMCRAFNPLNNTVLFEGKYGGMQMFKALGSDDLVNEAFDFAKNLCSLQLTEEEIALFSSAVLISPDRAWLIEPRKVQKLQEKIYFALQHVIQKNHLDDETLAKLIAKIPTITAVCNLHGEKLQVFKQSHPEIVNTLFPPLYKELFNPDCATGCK
human Retinoic Acid Receptor beta (RARb), RARB (gene 5915), sequence (P10826 whole entry, looked up, the tested form may be a part): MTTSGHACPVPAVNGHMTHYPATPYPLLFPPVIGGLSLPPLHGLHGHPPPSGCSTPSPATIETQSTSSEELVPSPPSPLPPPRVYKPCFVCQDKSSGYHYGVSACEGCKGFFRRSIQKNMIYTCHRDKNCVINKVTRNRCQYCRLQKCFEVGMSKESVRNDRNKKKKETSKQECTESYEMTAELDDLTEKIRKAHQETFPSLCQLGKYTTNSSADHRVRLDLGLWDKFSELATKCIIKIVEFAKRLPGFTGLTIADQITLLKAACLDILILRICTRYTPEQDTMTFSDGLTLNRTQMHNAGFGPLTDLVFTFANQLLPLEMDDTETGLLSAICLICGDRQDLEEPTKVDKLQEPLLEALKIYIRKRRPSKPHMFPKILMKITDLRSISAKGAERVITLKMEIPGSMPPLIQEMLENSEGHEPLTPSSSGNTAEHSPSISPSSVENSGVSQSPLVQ
Cellular tumor antigen p53 (Homo sapiens), sequence (P04637 whole entry, looked up): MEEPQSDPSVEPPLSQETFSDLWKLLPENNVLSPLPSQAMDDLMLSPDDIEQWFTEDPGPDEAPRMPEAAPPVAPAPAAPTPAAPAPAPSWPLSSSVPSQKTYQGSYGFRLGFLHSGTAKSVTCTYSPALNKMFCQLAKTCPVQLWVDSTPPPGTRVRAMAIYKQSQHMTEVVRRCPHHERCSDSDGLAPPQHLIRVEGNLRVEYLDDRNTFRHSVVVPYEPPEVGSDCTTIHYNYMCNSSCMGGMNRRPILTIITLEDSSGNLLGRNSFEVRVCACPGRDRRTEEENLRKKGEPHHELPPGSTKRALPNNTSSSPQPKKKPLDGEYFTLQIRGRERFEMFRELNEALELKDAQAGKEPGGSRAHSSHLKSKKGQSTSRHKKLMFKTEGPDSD
human Peroxisome Proliferator-activated Receptor delta (PPARd), PPARD (gene 5467), sequence (Q03181 whole entry, looked up, the tested form may be a part): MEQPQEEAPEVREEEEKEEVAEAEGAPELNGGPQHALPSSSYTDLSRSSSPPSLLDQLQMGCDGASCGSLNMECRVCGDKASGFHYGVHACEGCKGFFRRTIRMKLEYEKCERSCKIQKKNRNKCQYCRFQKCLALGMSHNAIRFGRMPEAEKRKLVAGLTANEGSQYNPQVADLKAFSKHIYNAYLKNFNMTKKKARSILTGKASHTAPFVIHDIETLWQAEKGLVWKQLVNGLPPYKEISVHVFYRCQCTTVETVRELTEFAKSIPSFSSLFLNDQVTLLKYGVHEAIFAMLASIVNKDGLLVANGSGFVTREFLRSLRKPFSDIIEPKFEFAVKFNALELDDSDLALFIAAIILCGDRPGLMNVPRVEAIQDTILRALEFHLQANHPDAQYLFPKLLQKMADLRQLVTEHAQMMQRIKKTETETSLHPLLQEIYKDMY
Myc proto-oncogene protein (Homo sapiens), sequence (P01106 whole entry, looked up): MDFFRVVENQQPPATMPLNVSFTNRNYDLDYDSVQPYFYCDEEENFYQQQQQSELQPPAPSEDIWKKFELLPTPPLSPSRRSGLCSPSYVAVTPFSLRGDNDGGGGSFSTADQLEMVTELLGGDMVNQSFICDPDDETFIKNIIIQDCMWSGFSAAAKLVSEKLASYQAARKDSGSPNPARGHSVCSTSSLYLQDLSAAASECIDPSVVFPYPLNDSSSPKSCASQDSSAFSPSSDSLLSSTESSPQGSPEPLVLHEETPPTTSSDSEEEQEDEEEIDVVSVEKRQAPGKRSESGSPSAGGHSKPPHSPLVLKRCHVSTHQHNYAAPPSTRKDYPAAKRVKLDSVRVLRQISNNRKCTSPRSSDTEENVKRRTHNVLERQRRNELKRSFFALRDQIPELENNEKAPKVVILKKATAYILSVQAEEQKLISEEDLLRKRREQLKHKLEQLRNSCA
human Peroxisome Proliferator-activated Receptor alpha (PPARa), PPARA (gene 5465), sequence (Q07869 whole entry, looked up): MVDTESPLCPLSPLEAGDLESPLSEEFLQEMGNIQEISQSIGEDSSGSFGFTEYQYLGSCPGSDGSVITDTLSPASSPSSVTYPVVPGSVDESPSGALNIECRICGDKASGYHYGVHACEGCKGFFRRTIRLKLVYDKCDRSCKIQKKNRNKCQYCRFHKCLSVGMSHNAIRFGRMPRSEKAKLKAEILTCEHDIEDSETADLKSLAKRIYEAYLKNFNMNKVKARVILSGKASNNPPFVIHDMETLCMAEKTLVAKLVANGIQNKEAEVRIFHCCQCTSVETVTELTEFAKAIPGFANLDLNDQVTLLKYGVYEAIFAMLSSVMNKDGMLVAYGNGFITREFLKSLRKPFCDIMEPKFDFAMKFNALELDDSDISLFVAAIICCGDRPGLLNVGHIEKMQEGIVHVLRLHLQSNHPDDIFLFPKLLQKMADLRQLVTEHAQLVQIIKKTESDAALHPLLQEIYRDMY
human Retinoic Acid Receptor gamma (RARg), RARG (gene 5916), sequence (P13631 whole entry, looked up, the tested form may be a part): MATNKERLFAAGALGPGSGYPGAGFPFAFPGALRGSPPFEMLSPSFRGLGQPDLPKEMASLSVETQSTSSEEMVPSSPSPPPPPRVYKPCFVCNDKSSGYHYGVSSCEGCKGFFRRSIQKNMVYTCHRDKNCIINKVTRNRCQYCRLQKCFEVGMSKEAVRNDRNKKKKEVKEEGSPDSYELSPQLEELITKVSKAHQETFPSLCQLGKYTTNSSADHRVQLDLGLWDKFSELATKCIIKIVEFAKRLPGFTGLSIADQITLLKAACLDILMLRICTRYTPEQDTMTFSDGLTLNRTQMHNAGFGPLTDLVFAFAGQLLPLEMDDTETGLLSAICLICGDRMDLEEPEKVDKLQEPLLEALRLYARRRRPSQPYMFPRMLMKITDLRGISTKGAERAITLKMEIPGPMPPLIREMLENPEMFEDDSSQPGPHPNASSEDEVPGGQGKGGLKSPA
Peroxisome proliferator-activated receptor gamma (Homo sapiens), sequence (P37231 whole entry, looked up, the tested form may be a part): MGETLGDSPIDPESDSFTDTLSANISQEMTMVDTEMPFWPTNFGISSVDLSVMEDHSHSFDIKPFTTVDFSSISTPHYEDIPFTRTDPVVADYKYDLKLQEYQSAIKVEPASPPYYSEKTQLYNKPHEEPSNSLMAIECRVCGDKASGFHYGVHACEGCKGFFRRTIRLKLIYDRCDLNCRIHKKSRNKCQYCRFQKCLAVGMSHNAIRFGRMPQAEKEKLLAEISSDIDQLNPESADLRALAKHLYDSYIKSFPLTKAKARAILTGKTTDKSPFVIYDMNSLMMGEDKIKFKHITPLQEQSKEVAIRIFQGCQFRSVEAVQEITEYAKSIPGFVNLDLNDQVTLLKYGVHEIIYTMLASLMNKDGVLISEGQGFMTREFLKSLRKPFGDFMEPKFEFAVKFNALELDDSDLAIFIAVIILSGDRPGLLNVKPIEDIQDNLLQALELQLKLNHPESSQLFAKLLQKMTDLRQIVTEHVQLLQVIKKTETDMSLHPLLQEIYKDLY
Nuclear receptor subfamily 1 group I member 2 (Homo sapiens), sequence (O75469 whole entry, looked up, the tested form may be a part): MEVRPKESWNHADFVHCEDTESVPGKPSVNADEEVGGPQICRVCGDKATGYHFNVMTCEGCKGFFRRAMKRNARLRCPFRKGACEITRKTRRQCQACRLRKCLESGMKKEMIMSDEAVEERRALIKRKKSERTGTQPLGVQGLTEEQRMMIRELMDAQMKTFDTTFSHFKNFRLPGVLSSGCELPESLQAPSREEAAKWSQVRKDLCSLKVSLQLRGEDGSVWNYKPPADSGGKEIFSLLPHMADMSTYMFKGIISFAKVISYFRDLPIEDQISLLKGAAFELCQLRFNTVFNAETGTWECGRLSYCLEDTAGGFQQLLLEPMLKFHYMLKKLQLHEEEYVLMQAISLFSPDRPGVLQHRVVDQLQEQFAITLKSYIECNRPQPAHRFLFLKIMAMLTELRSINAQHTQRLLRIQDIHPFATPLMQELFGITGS
Retinoic acid receptor alpha (Homo sapiens), sequence (P10276 whole entry, looked up, the tested form may be a part): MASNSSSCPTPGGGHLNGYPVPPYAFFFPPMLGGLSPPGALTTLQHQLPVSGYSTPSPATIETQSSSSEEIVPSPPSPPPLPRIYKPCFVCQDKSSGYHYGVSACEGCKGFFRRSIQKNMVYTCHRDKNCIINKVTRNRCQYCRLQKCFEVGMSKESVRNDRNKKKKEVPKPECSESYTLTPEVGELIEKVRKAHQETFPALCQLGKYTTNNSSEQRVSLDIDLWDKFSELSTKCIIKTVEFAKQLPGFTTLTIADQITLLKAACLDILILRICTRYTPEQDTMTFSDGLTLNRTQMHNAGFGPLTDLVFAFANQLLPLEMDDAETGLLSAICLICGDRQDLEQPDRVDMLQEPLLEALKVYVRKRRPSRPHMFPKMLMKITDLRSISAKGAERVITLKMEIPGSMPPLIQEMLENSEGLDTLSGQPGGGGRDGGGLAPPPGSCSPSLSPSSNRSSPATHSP

For `C=C(C)[C@@H]1CC=C(C)C(=O)C1`, the molecule was classed as inactive in experiment [1], in experiment [2], in experiment [3], in experiment [5], in experiment [6] and in experiment [7]. The AC50 in experiment [4] was 45.4 µM (active).
Take `C=CCCCCCCCCCC`: the outcome in experiment [1], in [2], in experiment [4], in experiment [8], in experiment [9] and in experiment [10] was inactive. Further, the molecule was classed as inactive in experiment [6] and in [11].
With `COC(=O)Nc1ccc(Cl)c(Cl)c1`, the call in [1], in experiment [2], in [8], in [9], in experiment [5] and in [10] was inactive. For the same molecule, the result in [7] was inactive. Also, the AC50 is 100 µM (active) in experiment [4] and 27.4 µM (active) in [6].
Consider `CC=CC=CCOC(=O)C(C)C`, for which the result in experiment [1], in [2], in experiment [8], in [9], in experiment [5] and in experiment [7] was inactive. Further, the figures for the AC50 in [4] and in experiment [6] were 27.1 µM (active) and 11.1 µM (active), respectively.
In the case of `CCCCCCCCCCCC(=O)OCC(O)CO` (stereo unspecified), the result in experiment [1], in [2], in experiment [7] and in experiment [12] was inactive. Besides, the AC50 in [3], in experiment [4], in [5] and in experiment [6] was 100 µM (active) throughout.
For `O=C(O)c1ccc(O)cc1`, the outcome in experiment [1], in [2], in [4], in [8], in experiment [9] and in experiment [5] was inactive. In addition, the result in experiment [10], in experiment [13], in experiment [14], in [6], in experiment [7] and in [12] was inactive. Besides, the molecule was called inactive in experiment [11].
For `OCc1ccc(Cl)cc1Cl`, the call in experiment [1], in experiment [2], in experiment [4], in experiment [8], in experiment [9] and in experiment [5] was inactive. The molecule was classed as inactive in experiment [10], in [14] and in experiment [7].
For `O=C1OC(=O)c2c(Cl)c(Cl)c(Cl)c(Cl)c21`, the molecule was called inactive in experiment [1], in [2], in experiment [4], in [8], in experiment [9] and in experiment [5]. The molecule was called inactive in [10], in [13] and in experiment [11].
With `NC1CCCCC1N` (stereo unspecified), the molecule was classed as inactive in experiment [1], in [2], in experiment [4], in [8], in experiment [9] and in [10]. For the same molecule, the molecule was classed as inactive in experiment [7].
Take `CC=Cc1ccc(OCC)c(O)c1`: the result in [1], in experiment [2], in [4], in experiment [8], in experiment [9] and in experiment [15] was inactive. Further, the outcome in [16], in [17], in experiment [18], in experiment [5], in experiment [19] and in [20] was inactive. For the same molecule, the AC50 in experiment [6] is 31.8 µM (active); in experiment [7], 53.6 µM (active).
On to `CCOc1ccc(N=Nc2ccc(C=Cc3ccc(N=Nc4ccc(OCC)cc4)cc3S(=O)(=O)O)c(S(=O)(=O)O)c2)cc1`, for which the call in [1], in experiment [2], in [4], in experiment [8], in experiment [9] and in [10] was inactive. The molecule was classed as inactive in [13], in [6] and in [12].
